# The list is not random: actives were taken first. Their share in the collection is about 3.7%.
# Bead autofluor: compound fluorescence in toxin protease inhibitor counterscreen; compound autofluorescence counterscreen, microsphere flow cytometry; active compounds read high; fluorescence intensity (test concentration not listed); 360,000 compounds, 3.1% hits; in the data active means fluorescence intensity above about 16000; inconclusive means no clear call, values can overlap the other calls
# BoNT-F LC inh: blocks Botulinum neurotoxin F light chain protease. Multiplex microsphere protease cleavage assay, flow cytometry. inhibition, % at 10 µM. 360,000 compounds, 0.22% hits. AID 588497; in the data active means inhibition above about 35%, passing the limit was not always enough; inconclusive means no clear call, values can overlap the other calls; further: plate controls were buffer without enzyme for full effect and enzyme alone for no effect
# Anthrax LF inh2: inhibitors of Bacillus anthracis lethal factor protease. P15917. 360,000 compounds, 0.12% hits. inhibition, % at 10 µM. AID 588501. multiplex microsphere protease cleavage assay, LF; further: plate controls were buffer without enzyme for full effect and enzyme alone for no effect
# BoNT-A LC inh2: inhibitors of Botulinum neurotoxin A light chain protease. multiplex microsphere protease substrate cleavage, flow cytometry. inhibition, % at 10 µM. 360,000 compounds, 0.17% hits; further: plate controls were buffer without enzyme for full effect and enzyme alone for no effect
# MazEF act: activators of E. coli MazEF toxin-antitoxin RNase | FAM/BHQ RNA-DNA oligo cleavage fluorescence, 5 h | activation, % at 20 µM | 350,000 compounds, 0.32% hits | AID 504720; in the data active means activation above about 50%
# Target sequence (P0AE70 whole entry, looked up): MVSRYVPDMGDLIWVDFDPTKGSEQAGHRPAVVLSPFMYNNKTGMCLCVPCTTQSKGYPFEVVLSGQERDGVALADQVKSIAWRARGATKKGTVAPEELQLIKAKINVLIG
# * = called active by the depositor; ? = inconclusive; . = not tested or not shown; + = active, no number. Unless noted, no stated cut-off is given here; in the data, active means inhibition above about 30%; inconclusive means no clear call, values can overlap the other calls; inactive means below that.
SMILES,Bead autofluor,BoNT-F LC inh,Anthrax LF inh2,BoNT-A LC inh2,MazEF act
CN(C)C(=O)c1ccc(Cc2cn(C)c3ccccc23)nc1,2890,4,-2,0,.
COc1ccc(-c2cc(-c3cccs3)nc(OC)c2C#N)cc1OC,2111,-5,0,2,-27
COC(=O)c1ccc(N2CCC(c3cc(-c4ccc(OC)cc4)n[nH]3)CC2)c([N+](=O)[O-])c1,23463*,-6,-5,-2,4
Cc1ccc(OCC2Cn3c(nc4c3c(=O)[nH]c(=O)n4C)O2)cc1 (stereo unspecified),20012*,3,-2,2,0
COC(=O)CNC(=O)c1cccc(-c2ccc(OC)cc2)c1,2181,-4,0,0,4
Cn1cc(S(=O)(=O)N2CCCC2)cc1C(=O)N1CCN(c2ccccc2)CC1,5836,-1,-4,0,4
CCN1/C(=C2\OC(=S)N(C)C2=O)C=Cc2ccccc21,4793,-15,-4,-3,656*
CCOc1cccc(-c2nnc(SCC(=O)Nc3cc(OC)cc(OC)c3)n2N)c1,22656*,-3,-2,?,-1
COc1ccc(CCC(=O)Nc2ccc(Br)cn2)cc1,24589*,-4,-1,?,4
O=C(CCS(=O)(=O)c1ccc(Cl)cc1)N1CCN(c2ccc(F)cc2)CC1,.,.,.,.,-11
CC(C)(C)OC(=O)N1CCC[C@@H]1C(=O)N1CCC(C(=O)O)CC1,2294,3,0,0,3
O=C(c1cc2cc(Cl)ccc2[nH]1)N1CCN(c2ccccn2)CC1,3591,7,0,-2,3
O=C(CCC(=O)N1CCCC1)Nc1ccc(Cl)c(Cl)c1,4521,-4,-1,-1,0
Cc1cc(NC(=O)CCC(=O)N(Cc2ccco2)C(C(=O)NC2CCCC2)c2ccccc2C)no1 (stereo unspecified),4760,-4,-1,-2,55*
Cc1cc(S(=O)(=O)NCCN(C)C)c(C)s1,22830*,1,0,0,-2
Nc1nnc(C(=O)c2ccccc2N)s1,21252*,-3,0,-2,4
CCOc1cc(S(=O)(=O)NCCc2ccc(OC)c(OC)c2)c(OCC)cc1-n1cnnn1,10269,-3,2,0,1
Cc1ccc(S(=O)(=O)N2CCN(C(=O)c3ccc(COc4ccccc4)o3)CC2)cc1,2841,-4,-13,0,6
CC(C)C[C@@H]1CC2=C(C(=O)OC(C)(C)O2)[C@H](c2ccc(Cl)cc2)O1,4316,-7,-9,-1,.
Cc1cc(OC(=O)CCNC(=O)OC(C)(C)C)c2c3c(c(=O)oc2c1)CCC3,22958*,0,-2,2,2
COc1ccccc1CNC(=O)c1cccs1,23731*,-2,2,-2,-16
Cc1ccccc1-n1cnc2cc(NCc3cccs3)ccc21,23047*,-8,-3,?,5
CCc1c(C)sc(NC(=S)N2CCN(C(=O)C3CCCO3)CC2)c1C(=O)OC (stereo unspecified),51235*,-286,-43,-162,15
O=C(NCCc1ccccn1)C1CC(=O)N(Cc2ccccc2Cl)C1 (stereo unspecified),19830*,0,-2,?,-1
C[C@H](NC(=O)Nc1cccc(C(F)(F)F)c1)C(=O)O,21298*,-4,-3,?,15
SMILES,Bead autofluor,BoNT-F LC inh,Anthrax LF inh2,BoNT-A LC inh2,MazEF act
Cc1ccc(-n2nc3c(c2NC(=O)c2c(-c4ccccc4Cl)noc2C)CS(=O)(=O)C3)c(C)c1,23658*,-3,-2,?,2
Cc1cc(=O)oc(C)c1C(=O)NCc1ccccn1,20680*,-1,-1,-2,-2
COc1ccc(N2C(=O)CC(n3cnc4ccccc43)C2=O)cc1 (stereo unspecified),22109*,1,1,?,-4
Cc1ccc(OCC(=O)NN=C2C3CC4CC(C3)CC2C4)cc1,9371,-2,-6,-2,5
Nc1ccc(C=Cc2ccc(N)cc2)cc1,4412,-9,-7,0,.
CCNc1nc(N)nc(Oc2ccc(OCCOc3ccccc3)nn2)n1,17908*,-12,-4,-5,9
Cc1cc(Br)ccc1OCCCCN1CCC(C)CC1,2124,-6,2,0,-9
Cc1ccc(C(=O)NCC(=O)OCCOc2ccccc2Cl)cc1,4170,7,-4,6,2
CN(C(=O)CSc1nc(-c2ccccc2)cn1N)C(c1ccccc1)c1ccccc1,24699*,-5,-11,-4,-3
CC(=O)C1CCCN(C(=O)c2ccc3nc(Cc4cccc(Cl)c4)oc3c2)C1 (stereo unspecified),5920,-6,-1,-2,2
CC#C[C@]1(O)CC[C@H]2[C@@H]3CCC4=CC(=O)CCC4=C3[C@@H](c3ccc(N(C)C)cc3)C[C@@]21C,5486,-6,2,0,12
Cc1ccc(S(=O)(=O)N2CCCC(C(=O)NCCCN3CCCCC3C)C2)cc1 (stereo unspecified),25210*,0,2,2,1
Cc1oc(-c2cccc(Cl)c2)nc1CN1CCC(C(=O)NC2CC2)CC1,5888,-6,-2,-2,7
COc1ccc2c(c1)/C(=C/c1cnc[nH]1)C(=O)N2,6058,2,-12,0,0
CC1Cc2ccccc2N1C(=O)CSc1nnc2c(n1)[nH]c1ccccc12 (stereo unspecified),2464,-7,0,0,2
CNC(=O)C1CC(=O)N(Cc2ccccc2)C(=Nc2ccc(OC)cc2)S1 (stereo unspecified),23832*,-4,-1,?,-3
CCOc1cc2[nH]c(=S)n(CCCC(=O)N3CCC4(CC3)OCCO4)c(=O)c2cc1OCC,22729*,0,1,-1,9
CC(C)NC(=O)OC1CC2CC1[C@H]1CCCCN1C2=O (stereo partly specified),5354,-3,-10,0,.
O=C(Nc1ccc(-c2nc3ccccc3o2)c(O)c1)c1cc(-n2cnnc2)ccc1Cl,21640*,-2,1,-2,-22
COc1ccc(OC)c(NC(=O)NC2CCCc3ccccc32)c1 (stereo unspecified),.,.,.,.,3
Cc1nc2ncnn2c(N2CCN(c3cccc(C(F)(F)F)c3)CC2)c1C,22031*,1,1,1,0
Cc1ccc(C(=O)NC2CC(C)(C)NC(C)(C)C2)cc1Cl,3135,?,3,-7,8
O=C(Oc1coc(CSc2nnc(NC(=O)C3CC3)s2)cc1=O)c1c(F)cccc1F,3946,-4,-5,48*,1
COc1ccc(N(C(=O)c2ccn[nH]2)C(C(=O)NC2CCCC2)c2ccc(F)cc2)cc1 (stereo unspecified),4014,-13,0,1,3
Cc1cccc(C(=O)Nc2cccc3c2CCCC3)c1,4143,-12,3,-2,-1
O=C(CC12CC3CC(CC(C3)C1)C2)NC1CC1,3571,?,-9,3,5
